From PubChem BioAssay AID2284423 (EPA ToxCast) come the findings set out here.

Results filed as inconclusive are left out. Activity calls are given as the source filed them. Rule for the calls: active = hit-call score of the fitted dose curve at least 0.9, where 1 is the maximum; inconclusive = response in the unintended direction; inactive = score below 0.9.

The term AC50 denotes the concentration at which the activity in the assay is half-maximal.

The subject of this assay is SRY-box transcription factor 17 (SOX17) Protein Expression, SOX17 (gene 64321). In words: CCTE_Deisenroth_DEVTOX-GLR_Ecto_SOX17: CCTE's DevTox GLR-Ecto Assay Evaluation of SRY-box transcription factor 17 (SOX17) Protein Expression, Deisenroth Lab. As for the experimental part: CCTE_Deisenroth_DEVTOX-GLR_Ecto assay is a cell-based, multiplex-readout assay that uses RUES2-GLR, a human pluripotent cell line, with measurements taken at 48 hours after chemical dosing in a 384-well microplateCCTE_Deisenroth_DEVTOX-GLR_Ecto_SOX17 is 1 of 4 assay components calculated from the CCTE_Deisenroth_DEVTOX-GLR_Ecto assay and it measures an the percentage of cells in an endoderm state. Using a type of inducible fluorescent protein reporter, gain-of-signal activity can be used to understand changes in gene expression with fluorescent microscopy. The percentage of SOX17+ cells are determined by calculating the number of SOX17+ cells divided by the cell count. To generalize the intended target to other relatable targets, this assay component is annotated to the transcription factor intended target family, where the subfamily is SRY-related HMG-box.Data from the assay component CCTE_Deisenroth_DEVTOX-GLR_Ecto_SOX17 was analyzed as 1 assay endpoint. The endpoint is the percent SOX17+ cell population minus the 0.2% DMSO control in the CCTE_Deisenroth_DEVTOX-GLR_Ecto assay. This assay endpoint can be referred to as a secondary readout since this assay has produced multiple assay endpoints where this one serves as a measure of endoderm differentiation.
All assay protocols are aligned to the DevTox GLR-Endo assay workflow. Cells are seeded into 384-well microplates for 24 hours prior to initiating differentiation in defined media for a total duration of 48 hours. A total of two chemical exposures are administered in 24-hour intervals during the 48-hour differentiation period. At the assay termination point, cells are fixed and stained with a fluorescent dye demarcating the nucleus. High-content imaging is used to acquire brightfield and fluorescent channel images across 5 fields per well. Cell identification and mean biomarker fluorescence intensities are calculated with image analysis software to determine the total cell counts for viability assessment and the biomarker expression frequency for each lineage-dependent assay. A typical experimental design tests a 10-point concentration series (1 nM - 200 uM) for 28 compounds in single technical replicate. Assay plate controls include non-differentiated pluripotent cells (baseline control), lineage-specific differentiated cells (differentiation control), and DMSO solvent exposed differentiated cells (solvent control). Experiments typically comprise a minimum of four experimental replicates (n=4).
With `CC1=C(/C=C/C(C)=C/C=C/C(C)=C\C(=O)O)C(C)(C)CCC1`, the AC50 was 183 µM (active).

Regarding `O=C1NC(=O)C(c2ccccc2)(c2ccccc2)N1`, the call was inactive.

Turning to `CC/C(=C(/CC)c1ccc(O)cc1)c1ccc(O)cc1`, the outcome was inactive.

For `CC(C)(c1ccc(O)cc1)c1ccc(O)cc1`, the call was inactive.

For `CS(=O)(=O)OCCCCOS(C)(=O)=O`, the half-maximal activity concentration (AC50) is 100 µM (active).

With `CCCC(CCC)C(=O)O`, the call was inactive.

Consider `O=c1[nH]cc(F)c(=O)[nH]1`, for which the half-maximal activity concentration (AC50) is 32 µM (active).

In the case of `O=C1NS(=O)(=O)c2ccccc21`, the result was inactive.

Regarding `CN(Cc1cnc2nc(N)nc(N)c2n1)c1ccc(C(=O)N[C@@H](CCC(=O)O)C(=O)O)cc1`, the compound was called inactive.

Consider `O=C1CCC(N2C(=O)c3ccccc3C2=O)C(=O)N1` (configuration not stated), for which the outcome was inactive.

As to `CCN(CC)CCNC(=O)c1c(C)[nH]c(/C=C2\C(=O)Nc3ccc(F)cc32)c1C`, the concentration at half-maximal activity (AC50) is 1.14 µM (active).

For `CC1=C(/C=C/C(C)=C/C=C/C(C)=C/C(=O)O)C(C)(C)CCC1`, the half-maximal activity concentration (AC50) was 171 µM (active).
